# DAX1 inh-1 = DAX1 (NR0B1) inhibitors on StAR promoter, primary screen, cell-based, luminescence, SF-1 (NR5A1), full-length DAX-1; HEK293T StAR-luciferase reporter, SF-1/DAX-1 repression relief; 370,000 compounds, 1.1% hits; inhibition, % at 6.8 µM;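 active = inhibition above the mean over all tested compounds plus 3 SD, cut at about 3.6% in these data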;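 note: 0% = DAX-1 cells with DMSO and 100% = cells lacking DAX-1 with DMSO; higher inhibition means more luminescence from relief of DAX-1 repression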
# hcDAF-12 act = H. contortus DAF-12 nuclear receptor activators, primary screen, cell-based, luminescence, HEK293, lit1-tk-luc reporter; HEK293 hcDAF-12 lit1-tk-luc reporter; 0% DMSO, 100% Δ7-dafachronic acid; activation, % at 6.8 µM; 370,000 compounds, 1.4% hits;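 active = activation above the mean of all tested compounds plus 3 SD, cut at about 5.5% in these data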;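 note: 100% = response to 3 µM Δ7-dafachronic acid high control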
# hgDAF12 agonist = H. glycines DAF-12 receptor agonists, primary screen, cell-based, luminescence, HEK293, GAL4 fusion, UAS-luciferase | Nuclear hormone receptor DAF-12 (Heterodera glycines), GAL4 fusion | HEK293 GAL4-hgDAF12 UAS-luciferase reporter, agonist luminescence; normalized to butyrate control | activation, % at 6.8 µM | 370,000 compounds, 1.8% hits;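 active = activation above a cutoff set at the mean of all screened compounds plus 3 SD, cut at about 10% in these data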;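 note: 0% = DMSO wells and 100% = sodium butyrate wells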
# DAX1 inh-2 = DAX1 (NR0B1) inhibitors, primary screen, cell-based, HEK293, Gal4-DAX1, luciferase luminescence | Nuclear receptor subfamily 0 group B member 1 (Homo sapiens), P51843 | HEK293 Gal4-DAX1 luciferase reporter | inhibition, % at 6.75 µM | 340,000 compounds, 0.99% hits | AID 504766, 2011;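 active = inhibition above the mean over all tested compounds plus 3 SD, cut at about 4.2% in these data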;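 note: 0% = DAX1-transfected cells with DMSO and 100% = empty-vector control cells with DMSO; inhibition shows as a rise in luminescence from relieved DAX1 repression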
# Target sequence (P51843 207-470 limits assumed): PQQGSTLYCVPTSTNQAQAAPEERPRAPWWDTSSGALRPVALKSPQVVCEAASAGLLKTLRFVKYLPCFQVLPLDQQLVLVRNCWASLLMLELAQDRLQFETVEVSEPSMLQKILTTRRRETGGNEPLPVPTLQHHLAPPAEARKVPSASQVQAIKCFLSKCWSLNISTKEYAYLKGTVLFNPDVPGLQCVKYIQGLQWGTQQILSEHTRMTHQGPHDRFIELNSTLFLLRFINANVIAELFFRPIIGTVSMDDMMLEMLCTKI
# ssDAF-12 act = S. stercoralis DAF-12 nuclear receptor activators, primary screen, cell-based, luminescence, HEK293, GRIP1 co-expression, lit1-tk-luc | Nuclear hormone receptor DAF-12 (Strongyloides stercoralis) | HEK293 ssDAF-12/GRIP1 lit1-tk-luc reporter; % of 3 µM dafachronic acid response | activation, % at 6.8 µM | 370,000 compounds, 1% hits | AID 652126, 2013;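 active = activation above the mean over all tested compounds plus 3 SD, cut at about 0.9% in these data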;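 note: 0% = DMSO-only wells and 100% = 3 µM delta7-dafachronic acid wells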
# LXR ag = LXR agonists, Gal4 luciferase reporter, confirmation, counter-screen for hcDAF-12 agonist project, cell-based, luminescence, HEK293, H. contortus campaign; shares compounds with hcDAF-12 act; HEK293 Gal4-LXR tk-luc reporter, 24 h; normalized: DMSO 0%, positive control 100%; activation, % at 6.8 µM; 3,400 tested, under 10 active;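 active = mean percent activation of the reporter above a cutoff set as the average over tested compounds plus their standard deviation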
# hcDAF12 conf = H. contortus DAF-12 receptor agonists, confirmation, cell-based, luminescence, HEK293, lit1-tk-luc, triplicate | shares compounds with hcDAF-12 act | HEK293 hcDAF-12 lit1-tk-luc reporter; % of Δ7-dafachronic acid response | activation, % at 6.8 µM | 3,400 compounds, 61% hits | AID 743032, 2013;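 active = mean activation across triplicate tests above the threshold derived from the earlier primary screen, cut at about 5.5% in these data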;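 note: 0% = DMSO only wells and 100% = 3 µM Δ7-dafachronic acid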
# Starred values were filed as active, the others as inactive; . = no result shown; ! = not active in a repeat. This is a sample that favours compounds with a hit; in the whole collection about 4.1% have one here.
SMILES,DAX1 inh-1,hcDAF-12 act,hgDAF12 agonist,DAX1 inh-2,ssDAF-12 act,LXR ag,hcDAF12 conf
Cc1ccc(/C=N/N=C/c2ccc(C)cc2)cc1,0,2,0,0,-1,.,.
Cc1nnc(SCc2nc3ccccc3s2)n1N,4.1*,9.5*,8,4,1.0*,1,12*
COc1ccc(CN2C/C(=C/C3=CCCCC3)N(C(=O)OCc3ccccc3)C2=N)c(OC)c1,0,-2,4,.,-1,.,.
Nc1[nH]c(C(=O)c2ccc(Br)cc2)c(-c2c(F)cccc2F)c1C(=O)NCCc1c[nH]c2ccccc12,-1,1,4,.,0,.,.
Cc1cc(NC(=O)CN2CCCCC2C)no1 (stereo unspecified),0,-1,0,1,-1,.,.
O=C(Cc1ccccc1)Nc1ccc(NC(=O)c2cccs2)cc1Cl,-1,1,-1,-1,-2,.,.
NCC12CC3CC(C1)CC(c1ccc(Br)cc1)(C3)C2,-1,-2,0,0,-1,.,.
CCOC(=O)C1(C)CCCN1C(=O)c1ccccc1F (stereo unspecified),0,7.1*,2,.,-1,0,0
O=C1N=c2ccc(Br)cc2=C1c1sc(=S)n(NS(=O)(=O)c2ccccc2)c1O,1,6.6*,1,0,0,0,3
CCN(C[C@H]1[C@@H](c2ccc(C3=CCCC3)cc2)[C@H](CO)N1C(=O)c1cccnc1)S(=O)(=O)c1ccccc1[N+](=O)[O-],0,-2,0,.,-1,.,.
CCOc1ccc(NC(=O)c2ccc(NC(=O)COC(=O)Cc3ccc(OC)cc3)cc2)cc1,1,0,5,1,-1,.,.
C(=C\c1ccc2nncn2c1)/c1ccccc1,1,0,4,.,-1,.,.
O=C(c1ccc(C(F)(F)F)cc1)N(CCCn1ccnc1)C(c1ccccn1)c1nc2ccccc2[nH]1 (stereo unspecified),2,7.5*,5,.,0,0,5
CCc1c(Cc2cccc(F)c2)ncn1CCc1ccccc1OC,-1,-1,-2,.,-1,.,.
Oc1csc(Cc2nc(-c3ccc(-c4ccccc4)cc3)cs2)n1,2,4,2,0,0,.,.
Cc1ccc2c(C)nc(/N=C(\N)NC(=O)N3c4ccccc4Sc4ccccc43)nc2c1,0,10*!,3,0,0,0,-1
COc1cc(OC)cc(-c2nc(-c3cccs3)no2)c1,1,1,4,0,-1,.,.
Cn1c(Nc2ccccc2)nc2ccccc21,0,-1,1,1,-1,.,.
COCCCNC(=O)C[C@H]1C[C@@]2(C(=O)OC)C(=C[C@H](C3CCCC3)O[C@@H]2C)N(Cc2ccc(Cl)cc2Cl)C1=O,-1,-1,3,.,-2,.,.
CCC(C)Nc1nc2ccccc2n2c(C)nnc12 (stereo unspecified),0,-1,-2,0,-1,.,.
Cc1ccsc1/C=N/N=C/c1sccc1C,3,11*,17*,2,1.6*,2,14*
Cn1cccc1/C=C1\Cc2ccccc2C1=O,3.9*,12*,19*,4.3*,1.7*,2,9.4*
COC(=O)C1CCN(c2nc3ccccc3nc2C(C#N)C(=O)NCCc2ccccc2)CC1 (stereo unspecified),0,8.2*,-1,0,0,0,4
Cc1ccc(C(=O)c2oc3ccccc3c2N)cc1,1,9.5*,11*,2,1,1,9.7*
O=C(CC(=O)c1ccncc1)c1ccccc1,1,2,5,0,-1,.,.
SMILES,DAX1 inh-1,hcDAF-12 act,hgDAF12 agonist,DAX1 inh-2,ssDAF-12 act,LXR ag,hcDAF12 conf
CCOC(=O)C1CCCCN1C(=O)CCc1nnc(-c2ccc3c(c2)OCO3)o1 (stereo unspecified),3,7.7*,4,1,-1,0,1
O=C(NNc1nc2ccccc2nc1C(F)(F)F)c1ccccc1,0,-1,-1,0,-1,.,.
CN(C)C(=S)N=Nc1[nH]c2ccccc2c1O,1,7.3*,13*,.,1.4*,0,3
COC(=O)Cc1nnn2c1CC(OC)c1cc(Br)ccc1-2 (stereo unspecified),0,0,2,.,-1,.,.
O=C(c1cccs1)N1CCN(c2cc(Cl)ccc2Cl)CC1,-1,-2,0,3,-1,.,.
Cc1ccc(NC(=O)c2nc[nH]c2C(=O)Nc2ccc(C)cc2)cc1,-1,-1,1,0,-2,.,.
CCOC(=O)CNC(=O)CSc1nnc(NC(=O)c2ccc3c(c2)OCO3)s1,2,4,4,0,-1,.,.
CCCCN(C(=O)c1cccc(S(=O)(=O)N2CCOCC2)c1)c1c(N)n(CCC)c(=O)[nH]c1=O,0,8.2*,2,3,-1,0,2
O=C(CSCC(=O)N1CCCCC1)Nc1nc(-c2cccs2)cs1,0,9.1*,6,1,0,0,6.0*
O=S1(=O)c2c(cccc2N2CCC[C@@H]2CO)O[C@@H]2CCN1C2,0,1,0,.,0,.,.
Cc1ccc(/C=C/c2nc3ccccc3s2)s1,1,9.4*,2,1,0,1,19*
O=C(O)c1ccc(-c2noc(-c3ccccc3Cl)n2)cc1,3,8.2*,9,-2,1,1,9.9*
Cc1cccc(N=Nc2c(O)[nH]c3ccc(Br)cc23)c1,0,12*,7,1,1,0,6.3*
COc1ccc2c3c([nH]c2c1)C1CC2C(CC(O)C(OC)C2C(=O)O)CN1CC3 (stereo unspecified),0,7.0*,3,2,-1,0,-1
COc1cc(C(C#N)N2N=C(c3ccccc3)CC2c2ccccc2)ccc1O (stereo unspecified),1,7.9*,12*,1,1.4*,0,3
Brc1cccc(-c2nc3c4ccccc4ccn3c2Cc2ccccc2)c1,-1,7.2*,1,.,1.0*,0,7.4*

# Screens as filed in PubChem BioAssay.
